# Measurements taken from PubChem BioAssay.
# Activity calls are given as the source filed them. The rule behind the calls is not given here.
# Biological target: Lethal factor (Bacillus anthracis) (UniProt P15917)
# Assay: Lethal factor protease inhibitors, Bacillus anthracis, multiplex microsphere cleavage assay, validation set (AID 588461)
# Conditions: flow cytometry, at 10 µM, stronger effect = higher value
# Sequence of Lethal factor (Bacillus anthracis) (P15917 whole entry, looked up): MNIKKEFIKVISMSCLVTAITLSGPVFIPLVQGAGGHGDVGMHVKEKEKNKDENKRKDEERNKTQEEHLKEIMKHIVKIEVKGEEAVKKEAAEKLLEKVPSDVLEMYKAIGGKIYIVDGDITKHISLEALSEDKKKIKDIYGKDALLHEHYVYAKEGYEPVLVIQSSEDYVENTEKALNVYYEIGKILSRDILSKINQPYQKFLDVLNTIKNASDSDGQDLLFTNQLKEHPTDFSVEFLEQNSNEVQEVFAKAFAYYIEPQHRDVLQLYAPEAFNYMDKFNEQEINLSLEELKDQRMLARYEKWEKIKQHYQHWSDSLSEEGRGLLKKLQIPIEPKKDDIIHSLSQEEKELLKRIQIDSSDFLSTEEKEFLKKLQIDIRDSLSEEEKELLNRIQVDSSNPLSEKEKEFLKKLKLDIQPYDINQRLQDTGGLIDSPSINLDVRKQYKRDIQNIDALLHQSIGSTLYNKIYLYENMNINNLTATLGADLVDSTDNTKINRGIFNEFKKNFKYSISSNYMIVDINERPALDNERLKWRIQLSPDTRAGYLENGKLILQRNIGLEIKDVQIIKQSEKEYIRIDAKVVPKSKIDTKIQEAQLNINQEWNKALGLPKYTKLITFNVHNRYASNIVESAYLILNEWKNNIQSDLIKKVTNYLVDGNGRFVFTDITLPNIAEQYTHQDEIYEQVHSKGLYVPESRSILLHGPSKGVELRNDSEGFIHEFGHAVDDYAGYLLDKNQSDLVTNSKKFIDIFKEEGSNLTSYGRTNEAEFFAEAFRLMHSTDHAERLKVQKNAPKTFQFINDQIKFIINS
row,Structure (SMILES),inhibition
1,CCOc1cc2oc(=O)c3c(c2cc1Cl)CCC3,-2.7% (inactive)
2,O=C1CCCC(=O)C1=Cc1c[nH]c2ccccc12,-6.4% (inactive)
3,CN1CCC(=C2c3ccccc3CC(=O)c3sccc32)CC1,-4% (inactive)
4,O=C(N/N=C\c1cc([N+](=O)[O-])ccc1N1CCOCC1)c1ccccn1,2.6% (inactive)
5,O=c1[nH]c(=O)n(C2CCCO2)cc1F (centres undefined),1.8% (inactive)
6,CC(C)OC(=O)C1C(=O)CC(C)(O)C(C(=O)OC(C)C)C1c1cccc(O)c1 (centres undefined),-2.7% (inactive)
7,O=C(CN1C(=O)/C(=C/c2cccc(Br)c2)SC1=S)Nc1cccnc1,4.2% (inactive)
8,COC(=O)c1cc(=O)c2ccc(OC)cc2o1,2.2% (inactive)
9,O=C(OCC1OC2OC3(CCCCC3)OC2C2OC3(CCCCC3)OC12)c1ccccc1 (centres undefined),-2.2% (inactive)
10,CC(C)[C@H](NC(=O)[C@@H]1CSCN1C(=O)OC(C)(C)C)C(=O)NCC1CCC(C(=O)O)CC1 (some centres undefined),-2.2% (inactive)
11,Fc1ccc(C(c2ccc(F)cc2)N2CCN(C/C=C/c3ccccc3)CC2)cc1,-5.7% (inactive)
12,COc1ccc2c(c1)[nH]c1c(=O)n(Cc3ccccn3)cnc12,-4.7% (inactive)
13,COCc1cc(=O)[nH]c(/N=C(\N)Nc2ccc(Oc3ccccc3)cc2)n1,5.6% (inactive)
14,O=C1CCCCCN1Cc1ccccc1,-2.7% (inactive)
15,Nc1nc(Cl)nc2c1ncn2[C@@H]1O[C@H](CO)[C@@H](O)[C@H]1O,-6.9% (inactive)
16,COC(=O)c1cc(OC)c(OC)c(OC)c1[N+](=O)[O-],-0.2% (inactive)
17,COCCCC/C(=N\OCCN)c1ccc(C(F)(F)F)cc1,-0.1% (inactive)
18,O=C(O)c1ccc(C(=O)C(=O)c2ccccc2)cc1,-6.8% (inactive)
19,CC(=O)OCC(=O)[C@H]1CC[C@H]2[C@@H]3CC=C4C[C@@H](O)CC[C@]4(C)[C@H]3CC[C@]12C,-7.4% (inactive)
20,COc1ccc(CNC(=O)C2CCN(C(=O)[C@@H](CC(C)C)NC(=O)OC(C)(C)C)CC2)cc1,-3.7% (inactive)

row,Structure (SMILES),inhibition
1,O=C(CS(=O)(=O)Cc1ccccc1)NCc1ccc2c(c1)OCO2,-6.5% (inactive)
2,CC(=O)OC(C)C[N+](C)(C)C (centres undefined),-5.8% (inactive)
3,O=C1CC[C@@H](CN(Cc2ccccc2)Cc2cn[nH]c2-c2cc3ccccc3o2)N1,-0.2% (inactive)
4,Cc1cn([C@H]2C[C@H](N=[N+]=[N-])[C@@H](CO)O2)c(=O)[nH]c1=O,-2.8% (inactive)
5,S=C(NCCOCCOCCNC(=S)Nc1ccccc1)Nc1ccccc1,-3.8% (inactive)
6,C[N+]12CCC(CC1)C(OC(=O)C(O)(c1ccccc1)c1ccccc1)C2 (centres undefined),-0.4% (inactive)
7,CCOc1ccc(CC2CCC(=O)NC2=O)cc1 (centres undefined),-1.5% (inactive)
8,C[C@]12CC[C@@H]3c4cc(O)c(O)cc4CC[C@H]3[C@@H]1CC[C@@H]2O,-0.8% (inactive)
9,CCN1CCn2c3c(c4cc(Cl)ccc42)CCCC31 (centres undefined),-8.7% (inactive)
10,COc1ccc(-c2c3c(=O)n(C)c(=O)n(C)c3cn2C2CCCCC2)cc1,-3.1% (inactive)
11,Cc1nonc1CN(C)C(=O)c1ccc(OC2CCN(C(=O)c3cccnc3)CC2)cc1,10.7% (inactive)
12,COCCNC(=O)CSc1ccc(Cl)cc1,1.4% (inactive)
13,NCCc1cnc[nH]1,3.7% (inactive)
14,CC(C)CCC1(CCNC(C)c2cccs2)CCOC(C)(C)C1 (centres undefined),-5.3% (inactive)
15,COc1ccccc1C(O)c1nccn1C (centres undefined),0.4% (inactive)
16,O=C(c1ccc(F)cc1)[C@@H]1[C@@H](C(=O)c2ccccc2)[C@@]2(C(=O)Nc3ccccc32)[C@H]2c3ccccc3C=CN12,-3.6% (inactive)
17,CC(C)(C)n1c(=O)[nH]c2c(c1=O)CCC2,-3.9% (inactive)
18,COc1ccc(-c2c[n+](CC(=O)OC3CC(C)CCC3C(C)C)c3n2CCC3)cc1 (centres undefined),-5.8% (inactive)
19,Cc1ccc(P(=O)(CSC(=N)N)c2ccc(C)cc2)cc1,-7.5% (inactive)
